In the supplement of paper PMC13380429:

tested on: Vero E6 infected with SARS-CoV-2; test: morphology score (similarity to uninfected cells); higher = more like uninfected cells; details: 24 h

Structure (SMILES) | morphology score
C[C@]12CCC(=O)C=C1CC[C@@H]1[C@@H]2[C@@H](O)C[C@@]2(C)[C@H]1CC[C@]2(O)C(=O)COP(=O)(O)O [hydrocortisone-phosphate] (10 µM) | -0.00553
COc1cc(NS(=O)(=O)c2ccc(N)cc2)nc(OC)n1 [sulphadimethoxine] (10 µM) | -0.00223
Oc1cc(O)cc(O)c1 [phloroglucin] (10 µM) | -0.0825
O=C(O)c1cc(-c2ccccc2)nc2ccccc12 [cinchophen] (10 µM) | 0.0922
C[C@@H]1CN(c2c(F)c(F)c3c(=O)c(C(=O)O)cn(C4CC4)c3c2F)C[C@H](C)N1 [orbifloxacin] (10 µM) | 0.149
CCCCCCC[N+](CC)(CC)CCCCc1ccc(Cl)cc1 [clofilium] (10 µM) | 0.0344
O=C(O)CCCc1ccc(N(CCCl)CCCl)cc1 [chlorambucil] (10 µM) | 0.143
Oc1cccc(-c2c3nc(c(-c4cccc(O)c4)c4ccc([nH]4)c(-c4cccc(O)c4)c4nc(c(-c5cccc(O)c5)c5ccc2[nH]5)CC4)C=C3)c1 [temoporfin] (0.833333 µM) | -0.0311
O=C(Nc1ccccc1C(=O)NC1CCCCNC1=O)c1cc2ccccc2s1 (stereo unspecified) (10 µM) | 0.0242
[O-][S+](c1ccccc1)c1ccc2nnnn2n1 (stereo unspecified) (0.833333 µM) | 0.19
C[C@@H]1NC(=O)[C@@H]2CCCN2C(=O)[C@H](CC(N)=O)NC(=O)[C@@H]2CSSC[C@H](N)C(=O)N[C@H]3CSSC[C@H](NC1=O)C(=O)N[C@@H]([C@@H](C)O)C(=O)NCC(=O)N[C@H](C(=O)N[C@@H](Cc1ccc(O)cc1)C(=O)O)CSSC[C@H](NC(=O)[C@H](Cc1ccc(O)cc1)NC(=O)[C@H](CCC(=O)O)NC3=O)C(=O)N2 [linaclotide] (10 µM) | 0.0259
